Experimental data reported in the supplement of paper PMC7156485.
± gives the standard deviation of the averaged measurements.

How the values were obtained:
Conditions in all cases: concentration: 10 µM; 24 h
HCC1569 [1] = assay: cell number relative to DMSO (% of DMSO); higher = more cells (less growth inhibition / toxicity)
Procedure, shortened: (§1)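 H1.0 nuclear intensity or cell number is expressed as percent of the plate control, with the median of replicates taken. HCC1569 and TDF cells were treated with compounds at 10 µM for 24 h at 37 °C, in triplicate, then fixed and immunostained for H1.0 with DAPI as a nuclear stain. HCC1569 values were smoothed to correct for positional effects.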

TDF [2] = assay: as above
Procedure, shortened: as §1

TDF [3] = assay: H1.0 immunofluorescence intensity relative to DMSO (% of DMSO); higher = stronger H1.0 induction, active = 120 or more
Procedure, shortened: as §1

HCC1569 [4] = assay: H1.0 immunofluorescence intensity relative to DMSO (% of DMSO); higher = stronger H1.0 induction, active = 140 or more
Procedure, shortened: as §1
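Throughout, for H1.0 immunofluorescence intensity relative to DMSO: TDF is a line of transformed human dermal fibroblasts of mesenchymal origin.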
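Throughout, for cell number relative to DMSO: TDF denotes transformed human dermal fibroblasts of mesenchymal origin.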

| Structure (SMILES) | cell number (HCC1569 [1]) | cell number (TDF [2]) | H1.0 immunofluorescence intensity (TDF [3]) | H1.0 immunofluorescence intensity (HCC1569 [4]) |
| --- | --- | --- | --- | --- |
| NC(CCC(=O)NC(CSN=O)C(=O)NCC(=O)O)C(=O)O (stereo not given) [S-Nitrosoglutathione] | 104 | 102 | 88.7 (inactive) | 90.2 (inactive) |
| O=[N+]([O-])c1ccc(Nc2nc(N3CCOCC3)nc(N3CCOCC3)n2)cc1 | 96.5 | 99 | 95.8 (inactive) | 102 (inactive) |
| N#CC(=Cc1ccc(O)c(O)c1)C(=O)OCC=Cc1ccccc1 | 91.9 | 105 | 90.5 (inactive) | 115 (inactive) |
| CCCCCC=CCC=CCCCCCCCCCC(=O)O [Eicosadienoic acid] | 103 ± 1.2 | 92.6 ± 7.5 | 100 (inactive) | 96.4 (inactive) |
| CCCCCCCCCCCCCCCC(O)C(CO)NC(=O)CCCCCCC (stereo not given) [C8 Dihydroceramide] | 100 | 104 | 97.1 (inactive) | 108 (inactive) |
| Cc1ccc(C)c(-c2cc(C(F)(F)F)nn2-c2ccc(S(N)(=O)=O)cc2)c1 | 101 | 96.8 | 97.5 (inactive) | 101 (inactive) |
| N=C1SC(=Cc2ccc(-c3ccc4c(c3)C(=O)NC4=O)o2)C(=O)N1c1ccc(Br)cc1 [Bioymifi] | 94.2 | 67.9 | 96.5 (inactive) | 277 (active) |
| CC#CC1(O)CCC2C3CCC4=CC(=O)CCC4=C3C(c3ccc(N(C)C)cc3)CC21C (stereo not given) [Mifepristone] | 101 ± 8.2 | 111 ± 13 | 96.8 (inactive) | 102 (inactive) |
| NCCCCCC(=O)O [6-Aminohexanoic acid] | 101 | 116 | 106 (inactive) | 102 (inactive) |
| O=C(NC(CO)C(O)c1ccc([N+](=O)[O-])cc1)C(Cl)Cl (stereo not given) [Chloramphenicol] | 100 | 92.2 | 93.1 (inactive) | 112 (inactive) |
| OCC1OC(n2cnc3c(NC4CCCC4)ncnc32)C(O)C1O (stereo not given) [N6-Cyclopentyladenosine] | 99.8 | 104 | 93.5 (inactive) | 97.7 (inactive) |
| CC(C)N(CCC(=O)c1ccc2ccccc2c1)Cc1ccccc1.Cl [JAK3 Inhibitor IV] | 101 | 97 | 96.1 (inactive) | 110 (inactive) |
| c1ccc(-c2[nH]ncc2-c2ccnc3ccccc23)nc1 | 98 | 107 | 94.8 (inactive) | 102 (inactive) |
| Cc1ccc(OCC(O)C(C)NC(C)C)c2c1CCC2.Cl (stereo not given) [ICI 118,551 hydrochloride] | 101 | 104 | 96.9 (inactive) | 98.4 (inactive) |
| CCOC(=O)c1ncn2c1CN(C)C(=O)c1cc(F)ccc1-2 [Flumazenil] | 104 ± 7.3 | 97.3 ± 3.1 | 98.2 (inactive) | 93.6 (inactive) |
| N[C@@H](CCCC(=O)O)C(=O)O [L-2-aminoadipic acid] | 105 | 109 | 99.8 (inactive) | 93.6 (inactive) |
| NC(CCCP(=O)(O)O)C(=O)O (racemic) | 103 | 105 | 94 (inactive) | 93.7 (inactive) |
| CN(C)c1nc(N(C)C)nc(N(C)C)n1 [Altretamine] | 103.1 ± 0.68 | 108.4 ± 0.31 | 100 (inactive) | 113 (inactive) |
| O=C(c1ccc(F)cc1)C1CCN(CCn2c(=O)[nH]c3ccccc3c2=O)CC1 [Ketanserin] | 101 | 105 | 91.7 (inactive) | 117 (inactive) |
| Brc1ccc(C2CN3CCSC3=N2)cc1.O=C(O)C(=O)O (stereo not drawn) [S(-)-p-Bromotetramisole oxalate] | 107 | 107 | 99.6 (inactive) | 94.6 (inactive) |
| CC[n+]1c(C=CN(C)c2ccccc2)n(-c2ccccc2)c2ccc(-c3nc4ccccc4s3)cc21.[I-] [Akt Inhibitor IV] | 38.7 | 21.3 | 148 (active) | 66.5 (inactive) |
| CC(C)CCNC(=O)C(CC(C)C)NC(=O)C1OC1C(=O)O (stereo not given) | 106 | 96.1 | 100 (inactive) | 92.5 (inactive) |
| CC(C)NCC(O)c1ccc(O)c(O)c1.Cl (racemic) | 104 | 94 | 97.4 (inactive) | 99 (inactive) |
| O=c1c(-c2ccc(O)cc2)coc2cc(O)cc(O)c12 [Genistein] | 97.9 ± 4.4 | 99 ± 4.5 | 92.8 (inactive) | 97.6 (inactive) |
| O=C1CCCC(=O)C1C(=O)c1ccc(C(F)(F)F)cc1[N+](=O)[O-] [2-[2-nitro-4-(trifluoromethyl)benzoyl]-1,3-cyclohexanedione] | 96.1 | 104 | 99.8 (inactive) | 101 (inactive) |

| Structure (SMILES) | cell number (HCC1569 [1]) | cell number (TDF [2]) | H1.0 immunofluorescence intensity (TDF [3]) | H1.0 immunofluorescence intensity (HCC1569 [4]) |
| --- | --- | --- | --- | --- |
| C=CC1(C)CCC2C(=CCC3C(C)(C(=O)O)CCCC23C)C1 (stereo not drawn) [(4alpha,13alpha)-pimara-7,15-dien-18-oic acid] | 102 | 101 | 99 (inactive) | 86.6 (inactive) |
| CC1=CCC(C)(C)C=CC(=O)C(C)=CCC1 [Zerumbone] | 87.7 | 89.7 | 104 (inactive) | 121 (inactive) |
| CCCc1nn(C)c2c(=O)nc(-c3cc(S(=O)(=O)N4CCN(C)CC4)ccc3OCC)[nH]c12 [Sildenafil] | 101 | 94 | 95.1 (inactive) | 103 (inactive) |
| CC(C)NCC(O)COc1cccc2ccccc12.Cl [(S)-Propranolol hydrochloride] | 74.5 | 95.9 | 87.7 (inactive) | 230 (active) |
| CCCCCCCCC(=O)NCc1cc(OC)c(O)cc1I [N-(4-hydroxy-2-iodo-5-methoxybenzyl)nonanamide] | 96.2 | 98.9 | 93.2 (inactive) | 116 (inactive) |
| CN(C)CCCn1cc(C2=C(c3c[nH]c4ccccc34)C(=O)NC2=O)c2ccccc21 | 86.2 | 79.5 | 115 (inactive) | 139 (inactive) |
| CC1Cc2ccccc2N1NC(=O)c1ccc(Cl)c(S(N)(=O)=O)c1 (stereo not given) [Indapamide] | 106 | 101 | 88.5 (inactive) | 112 (inactive) |
| CCCCCCCCCCCC(CC1OC(=O)C1CCCCCC)OC(=O)C(CC(C)C)NC=O (stereo not given) [Tetrahydrolipistatin] | 100 | 99.2 | 99.2 (inactive) | 90.5 (inactive) |
| Oc1cc2c(cc1O)CN(C(=S)NCCc1ccc(Cl)cc1)CCC2 [Capsazepine] | 106 | 112 | 91.8 (inactive) | 86.2 (inactive) |
| COc1cc(OC)cc(-c2cc3cnc(N)nc3nc2NC(=O)NC(C)(C)C)c1 | 84.2 | 90.4 | 101 (inactive) | 139 (inactive) |
| Cl.Nc1ccn(C2OC(CO)C(O)C2O)c(=O)n1 [Cytosine-1-beta-D-arabinofuranoside hydrochloride] | 75.3 | 45.5 | 121 (active) | 100 (inactive) |
| CN(C)c1ccnc2sc3c(=O)n(N4CCCCCC4)cnc3c12 | 109 | 103 | 91 (inactive) | 89.5 (inactive) |
| CC(C)=CCCC(C)(O)C1CCC2(C)C1CCC1C3(C)CCC(=O)C(C)(C)C3CCC12C (stereo not given) [Dipterocarpol] | 95.8 | 102 | 97.8 (inactive) | 82.7 (inactive) |
| CCC(CO)Nc1nc(NCc2ccc(-c3ccccn3)cc2)c2ncn(C(C)C)c2n1 [CR8, (S)-Isomer] | 52.6 | 23.5 | 124 (active) | 128 (inactive) |
| CC(=O)OCC(=O)C1(O)CCC2C3CCC4=CC(=O)CCC4(C)C3C(=O)CC21C (stereo not given) [Cortisone 21-acetate] | 101 | 120 | 97.5 (inactive) | 89.1 (inactive) |
| N=S(=O)([O-])Cc1noc2ccccc12.[Na+] [Zonisamide sodium] | 104 | 117 | 92.2 (inactive) | 98.6 (inactive) |
| O=c1[nH]c2ccccc2c2ccccc12 [6(5H)-Phenanthridinone] | 100 | 109 | 93.8 (inactive) | 104 (inactive) |
| CCC1(O)CC2CN(CCc3c([nH]c4ccccc34)C(C(=O)OC)(c3cc4c(cc3OC)N(C)C3C(O)(C(=O)OC)C(OC(C)=O)C5(CC)C=CCN6CCC43C65)C2)C1.O=S(=O)(O)O (stereo not given) [Vinblastine sulfate] | 53.3 | 11.2 | 156 (active) | 131 (inactive) |
| CC1CCc2c(N3CCC(O)CC3)c(F)cc3c(=O)c(C(=O)O)cn1c23 (stereo not given) [Nadifloxacin] | 107 | 89.2 | 98.7 (inactive) | 101 (inactive) |
| O=C(NOCC(O)CO)c1ccc(F)c(F)c1Nc1ccc(I)cc1F (stereo not given) | 105 | 104 | 87.3 (inactive) | 94.6 (inactive) |
| CS(=O)(=O)N1CCN(Cc2cc3nc(-c4cccc5[nH]ncc45)nc(N4CCOCC4)c3s2)CC1 | 57.3 | 77.8 | 85.3 (inactive) | 137 (inactive) |
| N=c1ccn2c(n1)OC1C(O)C(CO)OC12 (stereo not given) [Cyclocytidine] | 76.4 | 51.7 | 103 (inactive) | 101 (inactive) |
| Oc1cc(O)c2c(c1)OC(c1ccc(O)c(O)c1)C(O)C2 (single isomer, unassigned; (-)) [(-)-Epicatechin] | 102 | 106 | 100 (inactive) | 89.2 (inactive) |
| CC(ONC(=O)c1cc(C(F)(F)F)cc(C(F)(F)F)c1)C(=O)Nc1ccc(Cl)cc1 (stereo not given) | 85.2 | 93.3 | 103 (inactive) | 144 (active) |
| CC(COc1ccc(C=Cc2ccccc2)cc1)[N+](C)(C)C.[I-] (stereo not given) | 95.6 | 84.6 | 107 (inactive) | 110 (inactive) |
